Assay results from ChEMBL document CHEMBL3988442, “University of Dundee, Small-Polar-MMV Screening Library” (2021).
For some assays here: Potency and affinity values are given separately.

Columns and labels:
Set-up in all cases: scale not given: direction of the effect not stated beside the values
[1] = target: Protein translocase subunit SecA (Escherichia coli (strain K12)) (UniProt P10408); test: Assay to Identify E. coli SecA ATPase Inhibitors; type: functional; settings: 30 µM
[2] = target: T1, Ubiquitin-activating enzyme e1, putative (Leishmania donovani (strain BPK282A1)) (UniProt E9BSI1); test: Leishmania donovani Ubiquitin Activating Enzyme (LdE1); type: functional; settings: 30 µM
T1 sequence (whole entry): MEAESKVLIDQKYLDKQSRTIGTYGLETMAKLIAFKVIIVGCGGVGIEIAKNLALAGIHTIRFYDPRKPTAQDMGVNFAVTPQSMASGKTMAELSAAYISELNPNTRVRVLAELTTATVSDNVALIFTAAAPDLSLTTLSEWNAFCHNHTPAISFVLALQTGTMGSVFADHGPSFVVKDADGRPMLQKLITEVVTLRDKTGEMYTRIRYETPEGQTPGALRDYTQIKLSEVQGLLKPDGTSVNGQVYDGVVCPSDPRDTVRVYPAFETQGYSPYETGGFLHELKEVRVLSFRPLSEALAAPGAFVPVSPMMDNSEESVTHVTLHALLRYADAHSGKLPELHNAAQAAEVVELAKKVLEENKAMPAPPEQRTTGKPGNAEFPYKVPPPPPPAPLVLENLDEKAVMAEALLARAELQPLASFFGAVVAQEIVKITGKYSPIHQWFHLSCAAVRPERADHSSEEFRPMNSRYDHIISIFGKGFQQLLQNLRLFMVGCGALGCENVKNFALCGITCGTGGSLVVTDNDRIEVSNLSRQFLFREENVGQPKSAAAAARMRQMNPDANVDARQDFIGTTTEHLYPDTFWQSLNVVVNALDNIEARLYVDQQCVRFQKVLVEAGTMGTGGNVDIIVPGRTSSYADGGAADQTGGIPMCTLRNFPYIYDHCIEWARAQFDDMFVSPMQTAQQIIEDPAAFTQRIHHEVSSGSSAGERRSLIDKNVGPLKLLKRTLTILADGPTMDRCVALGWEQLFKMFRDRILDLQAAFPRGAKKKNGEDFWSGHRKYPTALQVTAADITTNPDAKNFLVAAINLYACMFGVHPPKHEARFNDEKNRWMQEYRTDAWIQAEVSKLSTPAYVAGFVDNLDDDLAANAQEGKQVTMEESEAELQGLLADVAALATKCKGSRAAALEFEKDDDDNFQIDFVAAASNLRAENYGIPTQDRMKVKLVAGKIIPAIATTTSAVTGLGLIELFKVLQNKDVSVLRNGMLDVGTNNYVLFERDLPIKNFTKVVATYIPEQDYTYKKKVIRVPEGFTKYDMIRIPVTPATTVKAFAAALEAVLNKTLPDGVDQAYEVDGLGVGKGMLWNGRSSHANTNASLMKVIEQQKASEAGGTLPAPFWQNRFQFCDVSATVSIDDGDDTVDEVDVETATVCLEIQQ

[3] = target: AMP-activated protein kinase, AMPK (Homo sapiens) (UniProt P54646+O43741+P54619+Q9UGJ0+Q9Y478+Q13131+Q9UGI9); test: AMP-dependent Kinase enzyme assay. An in vitro enzyme assay that detects ADP turnover that is directly proportional to AMPK activity. This uses naive AMPK that is activated during the assay with MK-8722; type: functional; settings: 30 µM
[4] = target: Sialic acid-binding Ig-like lectin 9 (Homo sapiens) (UniProt Q9Y336); test: Hs-Siglec9 ALPHAscreen SOP 20170721; settings: 10 µM
Trypanosoma cruzi = test: Trypanosoma cruzi phosphomannomutase and mannose-1-phosphate guanylyltransferase assay; type: functional; settings: 10 µM
[5] = target: T2, Arginase-2, mitochondrial (Homo sapiens) (UniProt P78540); test: in vitro enzyme assay to detect the production of urea directly proportional to the activity of Arginase II; type: functional; settings: 33.3 µM; note: in the data most compounds retested in dose-response had high values
T2 sequence (whole entry): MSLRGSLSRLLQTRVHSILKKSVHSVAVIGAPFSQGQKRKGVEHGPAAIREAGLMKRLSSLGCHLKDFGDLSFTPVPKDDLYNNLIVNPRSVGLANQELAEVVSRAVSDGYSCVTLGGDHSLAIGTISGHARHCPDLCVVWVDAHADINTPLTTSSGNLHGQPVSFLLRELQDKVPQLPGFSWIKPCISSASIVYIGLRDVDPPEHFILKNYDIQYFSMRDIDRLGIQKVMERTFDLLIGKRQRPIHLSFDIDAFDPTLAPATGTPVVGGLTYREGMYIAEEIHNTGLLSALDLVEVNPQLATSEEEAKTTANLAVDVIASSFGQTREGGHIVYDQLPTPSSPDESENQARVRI

[6] = target: T3, Proteasome subunit beta (Trypanosoma cruzi) (UniProt O96673); test: Trypanosoma cruzi proteasome chymotrypsin-like activity (TcProtChymo) assay.; note: in the data most compounds retested in dose-response had high values; type: functional; settings: 9.37 µM
T3 sequence (whole entry): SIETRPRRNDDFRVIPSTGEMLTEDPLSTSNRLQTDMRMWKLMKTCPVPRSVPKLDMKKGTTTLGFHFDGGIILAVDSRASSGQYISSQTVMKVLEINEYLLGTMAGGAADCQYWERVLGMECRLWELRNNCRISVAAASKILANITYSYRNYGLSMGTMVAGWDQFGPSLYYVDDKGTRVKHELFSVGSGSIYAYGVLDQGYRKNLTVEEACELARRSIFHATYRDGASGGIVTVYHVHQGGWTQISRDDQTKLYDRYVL

Homo sapiens = species on record: Homo sapiens; test: To identify inhibition of the IFN signalling (Jak-Stat) pathway via expression of an eGFP reporter gene under the control of an IFN-stimulated response element (ISRE) containing MxA promoter.; type: functional; settings: 30 µM
[7] = target: T4, Tyrosyl-tRNA synthetase, putative (Trypanosoma cruzi (strain CL Brener)) (UniProt Q4DSP6); test: Trypanosoma cruzi tyrosyl tRNA synthetase (TcYRS) _High Tyrosine SOP; type: functional; settings: 30 µM; note: in the data most compounds retested in dose-response had high values
T4 sequence (whole entry): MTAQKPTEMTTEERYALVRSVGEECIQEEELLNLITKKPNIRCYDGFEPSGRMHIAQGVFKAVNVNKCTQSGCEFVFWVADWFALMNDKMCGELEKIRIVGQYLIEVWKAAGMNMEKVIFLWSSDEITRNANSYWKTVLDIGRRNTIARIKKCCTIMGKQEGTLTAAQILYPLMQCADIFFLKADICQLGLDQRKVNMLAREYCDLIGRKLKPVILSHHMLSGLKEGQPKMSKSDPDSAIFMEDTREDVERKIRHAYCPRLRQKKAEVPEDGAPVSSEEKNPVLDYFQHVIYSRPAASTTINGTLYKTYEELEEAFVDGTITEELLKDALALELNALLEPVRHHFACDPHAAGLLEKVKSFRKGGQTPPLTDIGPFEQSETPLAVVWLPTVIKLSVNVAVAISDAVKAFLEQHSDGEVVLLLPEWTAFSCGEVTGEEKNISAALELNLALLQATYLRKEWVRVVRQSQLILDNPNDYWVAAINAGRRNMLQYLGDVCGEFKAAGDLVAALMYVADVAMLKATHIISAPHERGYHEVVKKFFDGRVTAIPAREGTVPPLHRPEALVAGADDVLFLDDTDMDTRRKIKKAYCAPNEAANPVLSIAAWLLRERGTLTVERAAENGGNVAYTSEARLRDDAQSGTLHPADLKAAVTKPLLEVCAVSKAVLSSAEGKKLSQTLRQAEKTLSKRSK

[8] = target: T4, Tyrosyl-tRNA synthetase, putative (Trypanosoma cruzi (strain CL Brener)); test: Trypanosoma cruzi tyrosyl tRNA synthetase (TcYRS) SOP; type: functional; settings: 30 µM
[9] = target: Chromo domain-containing protein 1 (Saccharomyces cerevisiae (strain ATCC 204508 / S288c) (Baker's yeast)) (UniProt P32657); test: ScCHD-1 Enzyme Inhibition Assay; type: functional; settings: 30 µM; note: in the data most compounds retested in dose-response had high values
Chain of Chromo domain-containing protein 1 (Saccharomyces cerevisiae (strain ATCC 204508 / S288c) (Baker's yeast)) (P32657 whole entry, the tested form may be a part): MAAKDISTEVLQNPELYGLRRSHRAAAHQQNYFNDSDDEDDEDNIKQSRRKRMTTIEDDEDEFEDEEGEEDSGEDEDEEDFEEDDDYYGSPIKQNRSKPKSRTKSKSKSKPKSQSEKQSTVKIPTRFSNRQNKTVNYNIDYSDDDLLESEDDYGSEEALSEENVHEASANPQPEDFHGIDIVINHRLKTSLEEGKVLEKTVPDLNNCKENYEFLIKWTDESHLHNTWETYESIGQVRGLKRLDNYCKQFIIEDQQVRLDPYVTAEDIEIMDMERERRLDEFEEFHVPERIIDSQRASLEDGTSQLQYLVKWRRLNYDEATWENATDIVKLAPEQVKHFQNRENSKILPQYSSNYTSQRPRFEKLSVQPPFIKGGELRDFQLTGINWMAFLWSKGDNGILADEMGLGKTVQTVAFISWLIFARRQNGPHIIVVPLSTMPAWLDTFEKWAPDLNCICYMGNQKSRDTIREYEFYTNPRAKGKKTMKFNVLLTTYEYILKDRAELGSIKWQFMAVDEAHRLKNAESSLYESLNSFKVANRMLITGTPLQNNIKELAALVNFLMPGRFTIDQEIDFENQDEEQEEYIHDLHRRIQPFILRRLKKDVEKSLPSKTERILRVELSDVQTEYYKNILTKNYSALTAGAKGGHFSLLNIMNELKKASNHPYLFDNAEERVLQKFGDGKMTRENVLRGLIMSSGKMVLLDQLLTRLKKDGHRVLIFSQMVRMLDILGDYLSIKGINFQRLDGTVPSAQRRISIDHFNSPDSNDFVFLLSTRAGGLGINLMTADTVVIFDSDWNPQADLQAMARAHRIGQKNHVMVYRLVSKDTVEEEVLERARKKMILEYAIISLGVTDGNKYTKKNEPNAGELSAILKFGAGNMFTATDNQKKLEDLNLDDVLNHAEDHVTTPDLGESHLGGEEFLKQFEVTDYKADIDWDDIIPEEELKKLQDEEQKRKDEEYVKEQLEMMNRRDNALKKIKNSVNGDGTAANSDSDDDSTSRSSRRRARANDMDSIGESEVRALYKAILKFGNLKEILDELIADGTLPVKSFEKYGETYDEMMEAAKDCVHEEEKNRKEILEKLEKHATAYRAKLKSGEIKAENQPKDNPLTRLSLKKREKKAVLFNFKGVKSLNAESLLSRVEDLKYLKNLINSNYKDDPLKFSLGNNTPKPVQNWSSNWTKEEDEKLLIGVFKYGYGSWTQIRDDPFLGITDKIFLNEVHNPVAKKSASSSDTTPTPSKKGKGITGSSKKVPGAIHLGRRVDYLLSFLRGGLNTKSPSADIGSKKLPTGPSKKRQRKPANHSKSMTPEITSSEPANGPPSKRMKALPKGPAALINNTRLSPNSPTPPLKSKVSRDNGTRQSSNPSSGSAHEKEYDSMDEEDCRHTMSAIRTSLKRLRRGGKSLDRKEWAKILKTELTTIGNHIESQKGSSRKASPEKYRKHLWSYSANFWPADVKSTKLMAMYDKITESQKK

Chain of Protein translocase subunit SecA (Escherichia coli (strain K12)) (P10408 whole entry): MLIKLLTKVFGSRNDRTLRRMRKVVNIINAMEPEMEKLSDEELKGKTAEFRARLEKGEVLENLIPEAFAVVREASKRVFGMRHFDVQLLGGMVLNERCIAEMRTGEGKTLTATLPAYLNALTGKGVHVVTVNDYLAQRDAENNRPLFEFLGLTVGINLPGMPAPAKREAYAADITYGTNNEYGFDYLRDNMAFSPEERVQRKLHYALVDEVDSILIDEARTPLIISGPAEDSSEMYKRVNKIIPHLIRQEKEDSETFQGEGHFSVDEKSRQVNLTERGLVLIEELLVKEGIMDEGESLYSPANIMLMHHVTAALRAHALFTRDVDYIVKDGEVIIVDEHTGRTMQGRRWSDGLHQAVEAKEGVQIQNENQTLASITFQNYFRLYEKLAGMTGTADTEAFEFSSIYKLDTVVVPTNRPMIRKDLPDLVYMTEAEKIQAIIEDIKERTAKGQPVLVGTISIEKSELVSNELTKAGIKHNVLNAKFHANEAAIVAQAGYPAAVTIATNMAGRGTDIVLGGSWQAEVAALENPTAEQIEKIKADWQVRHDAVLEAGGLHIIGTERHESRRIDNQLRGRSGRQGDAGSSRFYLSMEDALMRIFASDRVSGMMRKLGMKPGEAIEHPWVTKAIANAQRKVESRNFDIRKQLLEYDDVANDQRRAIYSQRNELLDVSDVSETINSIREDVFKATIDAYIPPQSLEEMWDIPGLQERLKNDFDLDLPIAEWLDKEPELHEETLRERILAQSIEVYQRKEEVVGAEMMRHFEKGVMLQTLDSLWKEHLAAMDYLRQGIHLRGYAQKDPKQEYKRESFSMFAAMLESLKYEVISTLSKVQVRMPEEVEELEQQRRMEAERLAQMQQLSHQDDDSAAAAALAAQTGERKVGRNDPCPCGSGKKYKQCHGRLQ
Chain of Sialic acid-binding Ig-like lectin 9 (Homo sapiens) (Q9Y336 whole entry): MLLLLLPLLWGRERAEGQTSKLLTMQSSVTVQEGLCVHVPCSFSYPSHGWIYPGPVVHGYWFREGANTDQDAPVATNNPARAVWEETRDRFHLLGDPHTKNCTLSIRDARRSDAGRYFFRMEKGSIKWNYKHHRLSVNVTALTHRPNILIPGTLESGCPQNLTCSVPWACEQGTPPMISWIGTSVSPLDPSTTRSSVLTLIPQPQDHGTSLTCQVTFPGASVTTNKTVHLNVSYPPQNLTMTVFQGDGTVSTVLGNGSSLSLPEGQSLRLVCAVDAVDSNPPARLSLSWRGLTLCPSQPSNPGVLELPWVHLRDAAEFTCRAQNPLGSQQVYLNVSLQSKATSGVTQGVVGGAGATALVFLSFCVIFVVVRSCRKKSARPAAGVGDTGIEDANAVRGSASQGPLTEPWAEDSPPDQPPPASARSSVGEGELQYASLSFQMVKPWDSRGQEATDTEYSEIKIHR

Compound	Percent Effect [1] [%]	Percent Effect [2] [%]	Percent Effect [3] [%]	Percent Effect [4] [%]	Percent Effect (Trypanosoma cruzi) [%]	Percent Effect [5] [%]	Percent Effect [6] [%]	Percent Effect (Homo sapiens) [%]	Percent Effect [7] [%]	Percent Effect [8] [%]	Percent Effect [9] [%]
CNc1cncc(C2CCCN2Cc2ccccc2OCC(=O)O)n1 (stereo not given)	-4.52	-52.7	7.74	0.809	-3.75	-2.55	9.52	5.72	1.07	3.9	0.143
O=C(c1ccncn1)N1CCO[C@H]2[C@@H](OCc3cccnc3)CC[C@@H]21	-1.55	8	-0.169	5.8	-3.48	-23.8	8.72	2.92	-6.25	7.5	-6.65
CCNC(=O)N1CCCCC1CCNS(C)(=O)=O (stereo not given)	-1.55	5.41	-3.93	3.76	8.3	-3.33	13.3	6.93	7.94	9.76	-1.52
Cc1cc(CN2CCN(C(C)c3nc(C4CC4)no3)CC2)no1 (stereo not given)	1.42	8.86	-5.67	-3.17	-1.33	4.52	13.4	28.4	-1.04	5.06	-25.2
COc1ccc(CCN2CCc3c(nc(C4CC4)n3C)C2)cc1	-2.18	18.2	-12.2	-0.11	-3.18	0.356	9.12	18.2	6.8	2.44	-7.4
COc1ccc(CN2C[C@@H]3CCCO[C@@H]3[C@H](NS(C)(=O)=O)C2)cc1	0.295	13.3	-2.32	4.91	2.9	-48.2	5.13	-24.2	6.25	25	-6.84
O=C(NC1=NCCCN1c1ccc(Cl)cc1)c1cccc(Cl)c1	-4.08	-5.2	0.353	-0.0638	-6.39	1.38	15.1	3.87	-5.38	-8.64	0.69
Cc1ccc(CN2CCCC23CCN(S(=O)(=O)c2ccccc2)C3)o1 (stereo not given)	-3.52	8.11	0.79	-6.47	2.25	1.59	18.6	6.15	9.73	17.9	2.48
N#Cc1cnn(-c2ccc(C(=O)Nc3ccccn3)cc2)c1N	-1.12	17.7	3.05	-10.6	7.65	-6.46	19.7	8.19	13.3	29.1	-3.72
CN1CCN(C2CCN(CCOc3ccc(F)cc3)CC2)C1=O	-8.87	2.6	0.436	-4	-3.18	-0.356	4.05	37.8	0	0	-7.75
